This is a sample that favours compounds with a hit; in the whole collection about 1.7% have one here.
GSTO1 counter: blocks human GSTO1 in RBBP9 counter-screen; recombinant GSTO1, activity-based probe fluorescence polarization; inhibition, % at 5.96 µM; AID 1974; P78417; 1.1% of 300,000 active;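 active means inhibition above the campaign mean inhibition plus 3 SD, cut at about 35% in these data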
EBNA-1 inh: blocks EBNA-1 binding to DNA; 0.34% of 300,000 active; inhibition, % at 14.8 µM; EBNA-1 DNA binding, fluorescence polarization; in the data active means inhibition above about 28%
LYPLA1 counter: blocks human lysophospholipase 1, a PME1 counter-screen; O75608; recombinant LYPLA1, FP-Rh probe fluorescence polarization; inhibition, % at 5.9 µM; 0.16% of 320,000 active; AID 2174;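 active means inhibition above the mean of all tested compounds plus 3 SD, set per campaign, cut at about 14% in these data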;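 further: inhibitors block serine hydrolase probe labeling of LYPLA1 so polarization falls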
Target sequence (O75608 whole entry, looked up): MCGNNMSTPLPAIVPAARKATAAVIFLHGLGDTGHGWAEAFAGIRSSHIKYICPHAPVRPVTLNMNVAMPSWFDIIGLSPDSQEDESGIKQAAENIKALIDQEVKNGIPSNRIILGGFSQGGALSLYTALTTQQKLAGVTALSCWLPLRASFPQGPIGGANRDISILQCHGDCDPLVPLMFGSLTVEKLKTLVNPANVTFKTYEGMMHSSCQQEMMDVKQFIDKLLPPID
LYPLA2 inh: LYPLA2 (human) inhibition in PME1 counter-screen. 0.38% of 320,000 active. AID 2177. O95372. inhibition, % at 5.9 µM. recombinant LYPLA2, FP-Rh probe fluorescence polarization;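 active means inhibition above the screen-wide mean plus 3 SD, limit set per campaign, cut at about 26% in these data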
Target sequence (O95372 whole entry, looked up): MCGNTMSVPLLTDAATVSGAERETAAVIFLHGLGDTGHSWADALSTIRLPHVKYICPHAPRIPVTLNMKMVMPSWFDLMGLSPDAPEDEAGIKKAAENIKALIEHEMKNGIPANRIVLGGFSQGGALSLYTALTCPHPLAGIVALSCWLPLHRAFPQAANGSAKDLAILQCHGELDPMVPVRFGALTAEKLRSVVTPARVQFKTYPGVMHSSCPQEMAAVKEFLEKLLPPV
PAD4 FP inh: blocks human protein arginine deiminase 4; Q9UM07; recombinant PAD4, RCA probe fluorescence polarization; inhibition, % at 6.36 µM; 0.41% of 330,000 active;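 active means percent inhibition above a cutoff equal to the mean of all tested compounds plus 3 SD, cut at about 15% in these data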
ZTA counter: ZTA (EBV) inhibition in EBNA-1 counter-screen | P03206 | ZTA-DNA binding, fluorescence polarization | inhibition, % at 11 µM | 0.15% of 320,000 active; in the data active means inhibition above about 33%
LYPLA1 confirm: LYPLA1 (human) inhibition, confirmation counter-screen; recombinant LYPLA1, FP-Rh probe fluorescence polarization; 69% of 480 active; inhibition, % at 5.9 µM; AID 2233; shares compounds with LYPLA1 counter;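 active means mean inhibition across replicates above the hit cutoff set in the primary screen, cut at about 15% in these data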;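 further: loss of FP-Rh probe labeling of LYPLA1 seen as lower polarization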
LYPLA2 conf: LYPLA2 (human) inhibition, confirmation counter-screen. shares compounds with LYPLA2 inh. recombinant LYPLA2, FP-Rh probe fluorescence polarization. inhibition, % at 5.9 µM. 72% of 1,100 active. AID 2232;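 active means mean inhibition across replicates above the hit cutoff set in the primary screen, cut at about 26% in these data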;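 further: blocked labeling of the enzyme by serine hydrolase FP-Rh probe lowers polarization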
LYPLA2 gel ABPP: LYPLA2 (human) inhibition, late stage results | shares compounds with LYPLA2 inh | rhLYPLA2 in mouse brain proteome, gel ABPP FP-Rh | inhibition, % at 20 µM | 30% of 150 active | AID 652029;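 active means inhibition of LYPLA2 enzyme probe labeling above about 50%, limit read from the data; inactive means inhibition below that limit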;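 further: loss of FP-Rh probe labeling of the LYPLA2 gel band measured as band density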
PAD4 confirm: PAD4 (human) inhibition, confirmed. shares compounds with PAD4 FP inh. recombinant PAD4, RCA probe fluorescence polarization. inhibition, % at 6.36 µM. 28% of 1,200 active;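 active means mean inhibition across replicates above the hit cutoff set by the earlier primary screen, cut at about 15% in these data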;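 further: inhibitors block active-site labeling by the probe so polarization falls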
Each line names hits and unclear results; the compound was inactive in the other large screens (follow-up assays come after a bar, where shown).

COC(=O)c1cc(Nc2cc(C)c3c(O)cccc3n2)cc(C(=O)OC)c1	none
COc1[nH]c(/N=C/c2ccccc2)c(C#N)c1C#N	GSTO1 counter 35.4, LYPLA1 counter 16.9 | LYPLA1 confirm 16.5
Cc1ccc(C=NNC(=O)C(NC(=O)c2ccccc2)c2n[nH]c(=O)c3ccccc23)cc1 (stereo not drawn)	none (no result: GSTO1 counter, EBNA-1 inh, LYPLA1 counter, LYPLA2 inh, PAD4 FP inh, ZTA counter) | LYPLA2 gel ABPP inactive
Cc1cc(S(=O)(=O)N2CCCC2)ccc1OCC(=O)N1CCOCC1	none
CC1=CN2C(=N)/C(=C/c3ccc([N+](=O)[O-])o3)C(=O)N=C2S1	LYPLA1 counter 17.1 | LYPLA1 confirm inactive
O=C(O)c1ccccc1C1=Nc2ccc(O)cc2Oc2cc(O)ccc21	LYPLA1 counter 19, LYPLA2 inh 27, PAD4 FP inh 26 | LYPLA1 confirm 16 | LYPLA2 conf inactive | PAD4 confirm 35
CCN1C(=O)c2cccc3c(N)ccc(c23)C1=O	LYPLA1 counter 15, PAD4 FP inh 27 | LYPLA1 confirm inactive | PAD4 confirm 26
CN(Cc1cccc(F)c1)C(=O)c1ccc(S(=O)(=O)N2CCOCC2)cc1	none (no result: GSTO1 counter, EBNA-1 inh)
O=C1CCN(C(=O)/C=C/c2ccccc2)c2ccccc21	LYPLA1 counter 14.7 | LYPLA1 confirm 23.1
COCCn1c(C)c(C)c(S(=O)(=O)c2ccccc2)c1N	LYPLA1 counter 16, PAD4 FP inh 28 | LYPLA1 confirm inactive | PAD4 confirm inactive
O=S(=O)(c1cccs1)N1CN(Cc2ccco2)c2nc3ccccc3nc21	GSTO1 counter 37, LYPLA1 counter 30, LYPLA2 inh 38, PAD4 FP inh 77 | LYPLA1 confirm inactive | LYPLA2 conf inactive | PAD4 confirm inactive
COc1ccc(N2CCN(C(=O)CNC(=O)c3nn(-c4ccc(OC)cc4)c(=O)c4ccccc34)CC2)cc1	LYPLA1 counter 22, LYPLA2 inh 55 | LYPLA1 confirm 16 | LYPLA2 conf 60 | LYPLA2 gel ABPP inactive
Cc1ccc(C(C(=O)NC(C)(C)C)N(CCCN2CCOCC2)C(=O)c2ccc(-c3ccccc3)[nH]2)o1 (stereo not drawn)	none
CCOC(=O)NC(=O)/C(C#N)=C\Nc1sccc1C(=O)OC	LYPLA1 counter 20, LYPLA2 inh 31, PAD4 FP inh 35 | LYPLA1 confirm inactive | PAD4 confirm inactive
CC1=NN(CCC#N)C(=O)/C1=C/c1ccc(N(C)C)cc1	none
C/C(=N\NC(=O)c1ccccc1O)C1C(=O)c2ccccc2C1=O	none
COC(=O)c1c(Cl)c2n3ccccc3c(C)c(-c3ccccc3)c-2c1C(=O)OC	LYPLA1 counter 16, PAD4 FP inh 16 | LYPLA1 confirm inactive | PAD4 confirm inactive
O=C(COc1ccc(Br)cc1)N1CCN(c2ccc([N+](=O)[O-])c(N3CCCCC3)c2)CC1	LYPLA1 counter 66.2 | LYPLA1 confirm 76.2
Cc1ccc(NC(=O)CS(=O)CC(=O)Nc2ccccc2-c2ccc(C)o2)cc1 (stereo not drawn)	LYPLA1 counter 33, LYPLA2 inh 41, PAD4 FP inh 17 | LYPLA1 confirm inactive | LYPLA2 conf inactive | PAD4 confirm inactive
CCCCn1c(N)c(N(CCOC)C(=O)CN(C)S(=O)(=O)c2ccc(C)cc2)c(=O)[nH]c1=O	none
COC(=O)c1ccc2c(c1)SC1=C(CCCC1=O)N2	LYPLA1 counter 28, LYPLA2 inh 27, PAD4 FP inh 43 | LYPLA1 confirm 19 | LYPLA2 conf inactive | PAD4 confirm 40
CC(C)(C)c1cc(NCc2ccccn2)n2ncc(-c3ccccc3)c2n1	none
CCOC(=O)c1c(NC(=O)Cn2nc(C(=O)O)c3ccccc3c2=O)sc(C)c1C	none

Compound activity as filed in PubChem.
